# TLR9-MyD88 block: inhibitors of TLR9-MyD88 association in cells, primary screen, cell-based, CHO, BLA complementation, fluorescence | CCF4 FRET ratio | inhibition, % at 4.98 µM | 0.21% of 340,000 active;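 active = inhibition above the mean over all tested compounds plus 3 SD, cut at about 21% in these data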;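 also: 0% = DMSO only wells and 100% = clavulanate BLA inhibitor control wells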
# NOD2 RIPK2 PPI: NOD2-RIPK2 binding disruptors in cells, primary screen, fluorescence, CHO cells, BLA complementation; Receptor-interacting serine/threonine-protein kinase 2 (Homo sapiens), O43353; 0.38% of 360,000 active; AID 624267, 2012; CCF4 ratio; inhibition, % at 4.98 µM; in the data active = inhibition above about 21%;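 also: 0% = vehicle only and 100% = reference blocker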
# TLR4-MyD88 BLA: inhibitors of TLR4-MyD88 association in cells, primary screen, cell-based, HeLa CL3-4, BLA complementation, FRET ratio. AID 861, 2007. inhibition, % at 8.4 µM. 0.18% of 200,000 active. HeLa CL3-4 TLR4/MyD88 BLA complementation. Toll-like receptor 4 (Homo sapiens) + Myeloid differentiation primary response protein …; in the data active = inhibition above about 25%;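 also: 0% = vehicle and 100% = reference inhibitor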
# Myeloid diff MLP: induction of myeloid progenitor differentiation, primary screen, cell-based, flow cytometry, MLPCN library. ER-HoxA9 myeloid progenitors, lysozyme-GFP differentiation. calls only at 10 µM. 1% of 360,000 active;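 active = normalized GFP-positive differentiation at or above the plate's own cutoff, the solvent-only control mean plus 3 SD; inconclusive = no clear call, values can overlap the other calls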;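 also: cells exposed to compound for four days before flow analysis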
# ABCB6 inh MLPCN: ABCB6 transporter inhibitors, primary screen, K562-ABCB6 cells, flow cytometry, MLPCN library. ATP-binding cassette sub-family B member 6 (Homo sapiens), Q9NP58. K562-ABCB6 porphyrin accumulation, 1 h; hits give low values. fluorescence ratio to DMSO, % at 10 µM. 0.19% of 360,000 active. AID 602162, 2011;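 active = fluorescence ratio to DMSO below 75%, the collection mean minus 3 SD; inconclusive = too few cells collected in the well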;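 also: signal is porphyrin accumulated inside mitochondria; 100% equals median channel fluorescence of DMSO control wells; lower ratio means ABCB6 inhibition with less porphyrin fluorescence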
# Target sequence (Q9NP58 whole entry, looked up): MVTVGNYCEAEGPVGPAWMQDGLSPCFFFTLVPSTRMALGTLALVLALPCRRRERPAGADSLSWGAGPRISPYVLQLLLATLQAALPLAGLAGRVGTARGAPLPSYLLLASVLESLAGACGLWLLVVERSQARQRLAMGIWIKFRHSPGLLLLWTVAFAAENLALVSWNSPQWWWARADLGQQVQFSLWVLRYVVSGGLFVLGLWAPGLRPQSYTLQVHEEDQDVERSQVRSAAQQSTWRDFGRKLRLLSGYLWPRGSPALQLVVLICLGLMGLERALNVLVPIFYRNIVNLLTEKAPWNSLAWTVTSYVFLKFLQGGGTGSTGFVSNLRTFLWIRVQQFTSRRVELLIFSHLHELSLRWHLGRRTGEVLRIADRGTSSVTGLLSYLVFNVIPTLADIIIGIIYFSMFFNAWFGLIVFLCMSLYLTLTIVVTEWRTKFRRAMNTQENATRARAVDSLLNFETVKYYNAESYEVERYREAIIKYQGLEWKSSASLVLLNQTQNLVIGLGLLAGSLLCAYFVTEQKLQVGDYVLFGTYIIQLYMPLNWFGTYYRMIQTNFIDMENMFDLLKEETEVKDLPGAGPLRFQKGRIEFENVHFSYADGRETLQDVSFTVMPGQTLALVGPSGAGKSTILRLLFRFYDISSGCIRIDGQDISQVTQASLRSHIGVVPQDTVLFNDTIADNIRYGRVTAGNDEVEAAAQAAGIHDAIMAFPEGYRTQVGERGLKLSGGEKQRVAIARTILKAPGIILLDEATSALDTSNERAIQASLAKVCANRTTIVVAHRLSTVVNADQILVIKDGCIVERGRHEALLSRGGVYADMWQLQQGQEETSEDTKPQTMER
# NOD2 RIPK2 conf: NOD2-RIPK2 binding disruptors, retest, confirmation, fluorescence, CHO cells, BLA complementation, triplicate. shares compounds with NOD2 RIPK2 PPI. CCF4 FRET. inhibition, % at 4.98 µM. 70% of 1,200 active;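 active = mean inhibition across replicates above a set limit taken from the earlier primary screen, cut at about 21% in these data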;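 also: 0% = DMSO-only wells and the high end = clavulanate BLA-blocked wells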
# NOD2 BLA counter: counter-screen for NOD2-RIPK2 interaction inhibitors: BLA reporter; shares compounds with NOD2 RIPK2 PPI; CHO BLA reporter, CCF4 FRET ratio, counterscreen; inhibition, % at 4.98 µM; 57% of 1,200 active; AID 624371;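 active = mean inhibition above the low-control mean inhibition plus three low-control SD, cut at about 11% in these data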;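 also: 0% = DMSO only wells and 100% = clavulanate high control wells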
# Numbers without * were called inactive; i = inactive; ? = inconclusive; . = not tested or not shown; + = active, no number. Most compounds without a hit are left out; they make up all but 1.7% or so of the library.
SMILES,TLR9-MyD88 block,NOD2 RIPK2 PPI,TLR4-MyD88 BLA,Myeloid diff MLP,ABCB6 inh MLPCN,NOD2 RIPK2 conf,NOD2 BLA counter
Cc1ccc(-c2nn(-c3ccccc3)cc2CN(Cc2ccccc2)C(=O)c2ccco2)o1,8.3,36.3*,-3.5,i,98.0,1.9,-6.8
Cc1ccnc(NC(=O)CCC(=O)N(CC(=O)NCc2ccccc2)Cc2ccccc2)c1,-0.7,-3.6,.,i,96.0,.,.
O=C(COC(=O)c1ccccc1C(=O)c1ccc(Cl)c([N+](=O)[O-])c1)NC1CC1,13.8,49.0*,17.9,?,98.0,56.1*,9.0
CCC(C)NC(=O)c1ccc(N2CC3CC(C2)c2cccc(=O)n2C3)c(NC(=O)c2c(F)cccc2F)c1 (centres undefined),1.4,11.2,.,i,104.0,.,.
COc1cc(OC)c(OC)cc1/C=C/C(=O)c1ccc(NS(=O)(=O)c2ccc(C)cc2)cc1,20.3,34.4*,16.7,+,123.0,33.5*,39.8*
COCCNC(=S)N/N=C/c1ccc(-c2ccc([N+](=O)[O-])cc2)o1,14.0,30.8*,.,i,112.0,44.4*,47.4*
O=C(CCN1C(=O)c2ccccc2S1(=O)=O)Nc1ccccc1,-5.0,-2.0,-1.1,i,98.0,.,.
COCCCNC(=O)Cn1nnc(-c2ccc(NC(=O)c3cccnc3)cc2)n1,.,.,0.1,.,.,.,.
O=S(=O)(Nc1ccc(-n2cccc2)cc1)c1ccccc1,4.0,-12.5,5.1,i,96.0,.,.
CN1N=C(C(C)(C)C)CSC1=Nc1ccccc1,-0.2,1.1,.,i,98.0,.,.
C=CC(=O)N1C/C(=C/c2ccc(F)cc2)C(=O)/C(=C\c2ccc(F)cc2)C1,16.0,54.1*,.,?,93.0,64.0*,9.1
O=C1[C@@H]2Cc3ccccc3CN2C(=O)N1c1cccc(F)c1,0.2,-7.7,2.2,i,96.0,.,.
Cc1ccc(CNc2ccc(S(=O)(=O)N3CCOCC3)cc2[N+](=O)[O-])cc1,3.9,-10.4,-7.7,i,91.0,.,.
C=CCn1c(C)c(C(C)=O)c(N2CCCC2)nc1=S,-22.6,-11.7,-7.8,i,88.0,.,.
Cc1nc(CC(=O)Nc2nccs2)cs1,0.3,2.0,.,i,94.0,.,.
O=C1Nc2ccccc2/C1=C\C(=O)c1ccccc1,1.0,29.6*,.,?,104.0,29.3*,-2.3
O=c1c(O)c(-c2ccc(O)c(O)c2)oc2cc(O)ccc12,20.1,25.0*,.,i,99.0,28.6*,28.2*
CCOc1ccccc1NC(=O)CCCN1C(=S)NC(C)(C)CC1C (centres undefined),-7.6,-8.9,5.5,i,93.0,.,.
O=C1/C(=C\c2ccccc2)CN(C(=O)CCN2CCCCC2)C/C1=C/c1ccccc1,11.7,35.6*,.,?,105.0,54.5*,0.7
CC(=O)Nc1nc(C)c(Oc2ccc(Cl)cc2)c(=O)[nH]1,-0.8,-6.1,.,i,104.0,.,.
Oc1ccc(Cl)cc1C=Nc1ccccc1Br,-5.7,-0.3,-4.4,i,99.0,.,.
O=C(CN1CCc2ccccc2C1)Nc1ccc(F)cc1,-10.0,2.5,.,i,99.0,.,.
O=c1oc2ccccc2cc1-c1nnc(NCc2ccco2)s1,13.7,35.2*,21.0,i,100.0,35.8*,41.0*
CCOC(=O)C1CCN(Cc2cc(Cl)c3ccccc3c2O)CC1,4.0,27.6*,.,i,100.0,3.9,5.0
COc1ccccc1NS(=O)(=O)c1ccc(C(=O)N2CCCC(C(F)(F)F)C2)cc1 (centres undefined),14.2,-3.0,.,i,93.0,.,.
SMILES,TLR9-MyD88 block,NOD2 RIPK2 PPI,TLR4-MyD88 BLA,Myeloid diff MLP,ABCB6 inh MLPCN,NOD2 RIPK2 conf,NOD2 BLA counter
CCCCCNC(=O)C(c1cccc2ccccc12)n1c(=O)c(-c2cc3ccccc3[nH]2)nc2ccccc21 (centres undefined),.,41.7*,.,i,.,36.4*,63.7*
N#Cc1ccc2sn(-c3ccccc3)c(=O)c2c1,10.5,24.8*,.,i,98.0,50.0*,11.7*
CC[C@H](C)[C@H]1CNC(=S)N1CC1CCN(CCCC2CCCC2)CC1,2.6,-3.0,.,i,94.0,.,.
O=C1C(=NO)C(c2ccccc2)Oc2ccccc21 (centres undefined),12.3,27.9*,.,i,96.0,19.9,27.2*
CC(CNC(=O)c1ccccc1[N+](=O)[O-])NC(=O)c1ccccc1[N+](=O)[O-] (centres undefined),-2.8,-22.0,.,i,98.0,.,.
Cc1[nH]c(=S)c(C#N)c2c1CCCC2,1.7,27.2*,-9.9,i,98.0,-9.0,-5.8
CC1=C(CO)C(=O)OC([C@@H](C)C2CC[C@H]3C4C[C@H]5O[C@]56[C@@H](O)C=CC(=O)[C@]6(C)C4CC[C@]23C)C1 (some centres undefined),3.1,46.9*,.,?,101.0,62.6*,7.0
CC(C)(C)NC(=O)C(c1ccnc2ccccc12)n1c(=O)c(-c2cc3ccccc3[nH]2)nc2ccccc21 (centres undefined),.,49.3*,.,i,.,45.6*,65.5*
CC(C)(C)NC(=O)C(c1ccccc1F)n1c(=O)c(-c2cc3ccccc3[nH]2)nc2ccccc21 (centres undefined),.,50.3*,.,i,.,46.3*,67.7*
Cc1ccc2oc(=O)c3cnn(CC(=O)N4CCN(c5ccccc5)CC4)c3c2c1,3.3,-1.1,10.1,i,91.0,.,.
O=C1/C(=C\c2ccc(Cl)c(Cl)c2)CN(C(=O)CCN2CCOCC2)C/C1=C/c1ccc(Cl)c(Cl)c1,-6.9,39.4*,.,.,97.0,76.0*,4.9
COc1ccc(C)c2sc(N(CCCN(C)C)C(=O)c3ccc(S(=O)(=O)N4CCc5ccccc5C4)cc3)nc12,10.9,24.3*,.,.,101.0,44.3*,15.6*
Cc1ccccc1NC(=O)c1sc2nc3c(c(-c4ccco4)c2c1N)CCCC3,10.7,39.2*,17.3,i,105.0,51.0*,56.2*
O=C(C[n+]1ccccc1)c1ccc(NC(=O)c2ccccc2)cc1,-0.2,35.2*,15.1,i,94.0,-1.1,-6.7
CCN(CC)Cc1c(O)ccc2cc(-c3nc4ccccc4n3C)c(=O)oc12,-1.6,28.6*,.,i,101.0,34.9*,56.2*
CCCCCNC(=O)C(c1cccc2ccccc12)n1c(=O)c(-c2ccccc2)nc2ccccc21 (centres undefined),.,-14.6,.,i,.,.,.
CC1(C)S[C@@H]2[C@H](NC(=O)[C@H](N)c3ccc(O)cc3)C(=O)N2[C@H]1C(=O)O,0.9,-7.3,2.2,i,98.0,.,.
Cc1ccc(CNC(=O)c2nccnc2C(=O)O)cc1,-6.9,3.8,.,i,102.0,.,.
Cc1cccc(NS(=O)(=O)c2ccc(-c3cnc(C4CC4)o3)cc2)c1C,2.2,26.0*,.,?,101.0,14.0,-0.6

# Screening data from PubChem BioAssay.
